Laboratory results as given in PubChem BioAssay (NCATS).
Records with an inconclusive call do not appear. More than one record can exist for a structure, and the calls need not agree. Activity calls are given as the source filed them. The call rests on the fitted dose curve; in most records, active means well fitted inhibition curve with a large enough effect; inconclusive means small, poorly fitted or top-dose-only effect; inactive means flat fitted curve, though single readings scatter.

Experiments:
Assay in all cases: qHTS profiling for inhibitors of Plasmodium falciparum proliferation (AID 504749); further: nearly all actives have a fitted effect of over 60% in size
Settings in all cases: P. falciparum in erythrocytes, SYBR Green DNA, 72 h; series mostly up to 28.7 µM
[1] = tested on: ATS95
Outline: (§1)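 Parasite proliferation within erythrocytes, 72 h exposure. Endpoint: SYBR Green I fluorescence after overnight lysis at room temperature. Controls: 0.29 uM artemisinin, DMSO.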

[2] = tested on: C2A
Outline: as §1

[3] = tested on: CP192
Outline: as §1

[4] = tested on: CP194
Outline: as §1

[5] = tested on: CP250
Outline: as §1

[6] = tested on: CP260
Outline: as §1

[7] = tested on: CP269
Outline: as §1

[8] = tested on: CP315
Outline: as §1

[9] = tested on: CP329
Outline: as §1

[10] = tested on: DIV30
Outline: as §1

[11] = tested on: ECU
Outline: as §1

[12] = tested on: HB3
Outline: as §1

[13] = tested on: JCK
Outline: as §1

[14] = tested on: PC15
Outline: as §1

[15] = tested on: PC49
Outline: as §1

[16] = tested on: SC27B
Outline: as §1

[17] = tested on: TAB113
Outline: as §1

[18] = tested on: TAB165
Outline: as §1

[19] = tested on: CP237
Outline: as §1

[20] = tested on: CP256
Outline: as §1

Measured: Potency
Potency means the concentration at half of the fitted maximal effect.

CCCCCOC(=O)Nc1nc(=O)n(C2O[C@H](C)[C@@H](O)[C@@H]2O)cc1F (stereo partly specified)
inactive: [1] | [2] | [3] | [4] | [5] | [6] | [7] | [8] | [9] | [10] | [11] | [12] | [13] | [14] | [15] | [16] | [17] | [18]

CCCCC(=O)O[C@]1(C(=O)CO)CCC2C3CCC4=CC(=O)CCC4(C)C3C(O)CC21C (stereo partly specified)
inactive: [1] | [2] | [3] | [4] | [19] | [5] | [20] | [7] | [8] | [9] | [10] | [11] | [12] | [13] | [14] | [15] | [16] | [17] | [18]

C[C@]12C=CC(=O)N[C@@H]1CC[C@@H]1C2CC[C@]2(C)C(C(=O)Nc3cc(C(F)(F)F)ccc3C(F)(F)F)CC[C@@H]12 (stereo partly specified)
active: [19] 5.01 µM | [6] 5.01 µM
inactive: [2] | [3] | [4] | [5] | [20] | [7] | [9] | [10] | [11] | [14] | [16] | [17]

COc1ccc2cc1Oc1cc3c(cc1OC)CC[N+](C)(C)C3Cc1ccc(cc1)Oc1c(OC)c(OC)cc3c1C(C2)[N+](C)(C)CC3 (stereo unspecified)
inactive: [1] | [2] | [3] | [4] | [19] | [5] | [20] | [6] | [7] | [8] | [9] | [10] | [11] | [12] | [13] | [14] | [15] | [16] | [17] | [18]

C[C@@H](O)[C@@H]1C(=O)N2C(C(=O)O)=C([C@H]3CCCO3)S[C@H]12
inactive: [1] | [2] | [3] | [4] | [19] | [5] | [20] | [6] | [7] | [8] | [9] | [10] | [11] | [12] | [13] | [14] | [15] | [16] | [17] | [18]

CCC(=O)O[C@]1(C(=O)CCl)[C@@H](C)CC2C3C[C@H](F)C4=CC(=O)C=CC4(C)[C@@]3(F)C(O)CC21C (stereo partly specified)
active: [1] 6.31 µM | [2] 12.6 µM | [4] 15.1 µM | [19] 3.55 µM | [5] 12.6 µM | [20] 11.2 µM | [6] 11.2 µM | [7] 12 µM | [9] 15100 nM | [10] 12 µM | [11] 3.55 µM | [12] 12.6 µM | [14] 8.91 µM | [16] 7.94 µM | [17] 8.91 µM | [18] 10 µM

C[N+]12CCCC[C@@H]1CCC(=C(c1cccs1)c1cccs1)C2 (stereo partly specified)
active: [3] 10.7 µM | [6] 11.2 µM | [7] 13.5 µM | [10] 12 µM | [11] 1 µM | [13] 10 µM | [15] 10 µM | [17] 11.2 µM | [18] 12.6 µM

N#C/C(=C1/SCC(c2ccccc2Cl)S1)n1ccnc1 (stereo unspecified)
inactive: [2] | [3] | [4] | [19] | [5] | [20] | [6] | [7] | [8] | [9] | [10] | [12] | [13] | [14] | [15] | [17]
active: [18] 12.6 µM

CCCC(=O)Nc1c(I)cc(I)c(C[C@H](CC)C(=O)O)c1I
inactive: [1] | [2] | [3] | [4] | [19] | [5] | [20] | [7] | [8] | [9] | [10] | [11] | [12] | [13] | [14] | [15] | [16] | [17] | [18]

CC(=O)CC(c1ccccc1)C1C(=O)Oc2ccccc2C1=O (stereo unspecified)
inactive: [2] | [3] | [4] | [19] | [5] | [20] | [6] | [7] | [8] | [9] | [10] | [11] | [12] | [13] | [14] | [15] | [16] | [17] | [18]

CO/N=C(/C(=O)N[C@@H]1C(=O)N2C(C(=O)O)=C(CSc3nnnn3C)CS[C@H]12)c1csc(N)n1
inactive: [1] | [2] | [3] | [4] | [19] | [5] | [20] | [6] | [7] | [8] | [9] | [10] | [11] | [12] | [13] | [14] | [15] | [16] | [17] | [18]

CCOC(=O)C(CCc1ccccc1)NC(C)C(=O)N1Cc2cc(OC)c(OC)cc2CC1C(=O)O (stereo unspecified)
active: [10] 7.57 µM | [11] 5.01 µM | [14] 10 µM | [15] 11.2 µM | [16] 7.08 µM | [18] 7.08 µM
inactive: [3] | [19] | [5] | [20] | [6] | [7] | [8] | [9] | [17]

C=C1NC(=O)c2cc(CN(C)c3ccc(C(=O)N[C@@H](CCC(=O)O)C(=O)O)s3)ccc2N1
inactive: [1] | [2] | [3] | [4] | [5] | [20] | [6] | [7] | [8] | [9] | [10] | [11] | [12] | [13] | [14] | [15] | [16] | [17] | [18]

CNC1C(O)C(OC2C(NC(=O)C(O)CN)CC(N)C(OC3OC(CN)C(O)C(O)C3O)C2O)OCC1(C)O (stereo unspecified)
inactive: [1] | [2] | [3] | [4] | [19] | [5] | [20] | [6] | [7] | [8] | [9] | [10] | [11] | [12] | [13] | [14] | [15] | [16] | [17] | [18]

Nc1nc(/C(=C/CC(=O)O)C(=O)NC2C(=O)N3C(C(=O)O)=CCSC23)cs1 (stereo unspecified)
inactive: [1] | [2] | [3] | [4] | [19] | [5] | [20] | [6] | [7] | [8] | [9] | [10] | [11] | [13] | [14] | [15] | [16] | [17] | [18]

O=C(O)Cc1sc(-c2ccc(Cl)cc2)nc1-c1ccccc1
inactive: [1] | [2] | [3] | [4] | [19] | [5] | [20] | [6] | [7] | [8] | [9] | [10] | [11] | [12] | [13] | [14] | [15] | [16] | [17] | [18]

C=C[C@@]1(C)C[C@H](OC(=O)CSC(C)(C)CNC(=O)[C@@H](N)C(C)C)[C@@]2(C)C(C)CC[C@@]3(CCC(=O)[C@@H]32)[C@H](C)[C@H]1O (stereo partly specified)
active: [1] 5.01 µM | [2] 5.01 µM | [3] 3.38 µM | [4] 1.9 µM | [19] 1.41 µM | [20] 0.316 µM | [6] 3.98 µM | [7] 1.07 µM | [8] 2.69 µM | [9] 601 nM | [10] 7.57 µM | [11] 4.47 µM | [16] 5.62 µM | [17] 5.62 µM | [18] 4.47 µM

CC1C(=O)C(=O)C=CN1C (stereo unspecified)
inactive: [1] | [2] | [3] | [4] | [19] | [5] | [20] | [7] | [8] | [9] | [10] | [11] | [12] | [13] | [14] | [15] | [16] | [17] | [18]

C/C(=C(/CCO)SS/C(CCO)=C(\C)N(C=O)Cc1cnc(C)nc1N)N(C=O)Cc1cnc(C)nc1N
inactive: [1] | [2] | [3] | [4] | [19] | [5] | [20] | [7] | [8] | [9] | [10] | [11] | [12] | [13] | [14] | [15] | [16] | [17] | [18]

CCC(C(=O)C(C)C(O)C(C)CCc1ccc(C)c(O)c1C(=O)O)C1OC(CC)(C2CC[C@@](O)(CC)C(C)O2)CC1C (stereo partly specified)
active: [1] 0.891 µM | [2] 0.794 µM | [4] 0.849 µM | [19] 0.562 µM | [5] 1 µM | [20] 1 µM | [6] 0.631 µM | [7] 0.757 µM | [8] 0.849 µM | [9] 757 nM | [10] 0.601 µM | [11] 0.708 µM | [12] 0.631 µM | [13] 8.91 µM | [14] 1.41 µM | [15] 2 µM | [16] 0.447 µM | [17] 0.891 µM | [18] 0.355 µM

NC(CSSCC(N)C(=O)O)C(=O)O (stereo unspecified)
inactive: [1] | [2] | [4] | [19] | [5] | [20] | [6] | [7] | [8] | [9] | [10] | [11] | [12] | [13] | [14] | [15] | [16] | [17] | [18]

CNC1=CN(O)C(c2ccccc2)=c2cc(Cl)ccc2=N1
7.94 µM (active) and inactive: [6]
3.79 µM (active) and inactive: [9]
4.26 µM (active) and inactive: [10]
inactive: [19] | [20] | [12] | [13] | [14] | [15]
active: [1] 5.01 µM | [3] 4.26 µM | [4] 4.26 µM | [7] 3.79 µM | [8] 1.9 µM | [17] 2.82 µM | [18] 4.47 µM

Cc1cc2nc3c(=O)[nH]c(=O)nc-3n(CC(O)C(O)C(O)COP(=O)(O)O)c2cc1C (stereo unspecified)
inactive: [1] | [2] | [3] | [4] | [19] | [5] | [20] | [6] | [7] | [8] | [9] | [10] | [11] | [12] | [13] | [14] | [15] | [16] | [17] | [18]
